Source: PubChem BioAssay (Tox21)
Results filed as inconclusive are left out. Calls of active or inactive are those of the source. Unless noted, the call rests on the fitted dose curve; in most records, active means well fitted curve in the direction sought with a large enough effect in the repeat runs; inconclusive means weak or mixed curves; inactive means no such curve, though single readings can be large; an effect the other way counts as inactive or inconclusive.

Tests used:
[1] = qHTS assay to identify small molecule agonists of the hypoxia (HIF-1) signaling pathway - cell viability counter screen (AID 1224844; calls by dose curve; further: nearly all actives have a fitted effect of over 50% in size; further: potency means the concentration at half of the fitted maximal effect)
In short: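 In this counter screen, HRE-bla ME-180 cell viability after 17 hrs of compound exposure at 37C was read by CellTiter-Glo luminescence, multiplexed with the beta-lactamase reporter measurement.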

[2] = qHTS assay to identify small molecule antagonists of the estrogen related receptor (ERR) signaling pathway from Tox21 library (AID 1224848); further: nearly all actives have a fitted effect of over 50% in size; further: potency means the concentration at half of the fitted maximal effect
In short: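 Luciferase luminescence (ONE-Glo, 30 min room temperature) was the read-out. Cells of the NTP-supplied ERR line, 2,000 per well, were given 6 h at 37 C before compound addition in DMSO and 18 h exposure at 37 C.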

[3] = qHTS assay to identify small molecule agonists of the estrogen related receptor (ERR) signaling pathway from Tox21 library (AID 1224849; calls by dose curve; further: on the % scale 0 is the no-effect control and ±100 the full control effect; nearly all actives have a fitted effect of over 15% in size); conditions: ERR reporter cell line, ONE-Glo luciferase, 18 h; at 92.4 µM (top of the series) unless noted
In short: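 Luciferase activity in ERR pathway reporter cells served as the agonist readout; exposure lasted 18 h at 37 C, with ONE-Glo detection after 30 min at room temperature.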

[4] = qHTS RealTime-Glo MT Cell Viability Assay in HepG2 cells - 24 hour (AID 1224867); further: on the % scale 0 is the no-effect control and ±100 the full control effect; nearly all actives have a fitted effect of over 50% in size
In short: (§1)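 Luminescence read-out: viable HepG2 cells reduce a prosubstrate to a NanoLuc substrate, giving a signal proportional to live cell number. Reads taken at 0, 8, 16, 24, 32 and 40 h of compound exposure at 37 C.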

[5] = qHTS RealTime-Glo MT Cell Viability Assay in HEK293 cells - 32 hour (AID 1224868); further: nearly all actives have a fitted effect of over 50% in size; further: potency means the concentration at half of the fitted maximal effect
In short: (§2)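 Nonlytic real-time viability readout: viable cells convert prosubstrate to NanoLuc substrate, giving luminescence proportional to live cell number. HEK293, 600 cells/well, compound added after 5 h, continuous culture at 37 C.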

[6] = A CellTox Green Cytotoxicity Assay to monitor cytotoxicity in HEK293 cells - 0 hour (AID 1224869)
In short: (§3)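 Real-time, in one plate: 600 HEK293 cells/well with dead-cell DNA dye, pinned compound after 5 h, 37 C incubation over 40 h; viable cells give no appreciable fluorescence.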

[7] = qHTS RealTime-Glo MT Cell Viability Assay in HepG2 cells - 40 hour (AID 1224870); further: nearly all actives have a fitted effect of over 50% in size; further: potency means the concentration at half of the fitted maximal effect
In short: (§4)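 Real-time viability: cells seeded at 600 per well together with NanoLuc and cell-permeant prosubstrate, compounds added after 5 h incubation. Luminescence tracked at 0, 8, 16, 24, 32 and 40 h of exposure.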

[8] = A CellTox Green Cytotoxicity Assay to monitor cytotoxicity in HEK293 cells - 40 hour (AID 1224871); further: nearly all actives have a fitted effect of over 45% in size; further: potency means the concentration at half of the fitted maximal effect
In short: as §3

[9] = qHTS RealTime-Glo MT Cell Viability Assay in HEK293 cells - 16 hour (AID 1224872); further: nearly all actives have a fitted effect of over 50% in size; further: potency means the concentration at half of the fitted maximal effect
In short: as §2

[10] = qHTS RealTime-Glo MT Cell Viability Assay in HepG2 cells - 8 hour (AID 1224873); further: on the % scale 0 is the no-effect control and ±100 the full control effect; nearly all actives have a fitted effect of over 55% in size
In short: as §4

[11] = qHTS RealTime-Glo MT Cell Viability Assay in HEK293 cells - 40 hour (AID 1224874); conditions: RealTime-Glo luminescence; max response: hits give low values; further: nearly all actives have a fitted effect of over 50% in size; further: potency means the concentration at half of the fitted maximal effect; on max response: on the % scale 0 is the no-effect control and ±100 the full control effect
In short: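 Kinetic, non-lysing viability readout. Seed HEK293 (600/well) with reagent, incubate 5 h at 37 C/5% CO2, pin 23 nL compound in DMSO, incubate at 37 C, read luminescence at 0, 8, 16, 24, 32, 40 h.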

[12] = A CellTox Green Cytotoxicity Assay to monitor cytotoxicity in HEK293 cells - 24 hour (AID 1224875); further: on the % scale 0 is the no-effect control and ±100 the full control effect; nearly all actives have a fitted effect of over 45% in size
In short: as §3

[13] = A CellTox Green Cytotoxicity Assay to monitor cytotoxicity in HepG2 cells - 24 hour (AID 1224878); further: nearly all actives have a fitted effect of over 45% in size; further: potency means the concentration at half of the fitted maximal effect; on Cytotoxicity: on the % scale 0 is the no-effect control and ±100 the full control effect
In short: (§5)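 Cytotoxicity was tracked as dead-cell DNA fluorescence in HepG2 cells treated with test compounds at 37 C; each time-point value comes from one kinetic series spanning 0, 8, 16, 24, 32 and 40 h.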

[14] = A CellTox Green Cytotoxicity Assay to monitor cytotoxicity in HepG2 cells - 40 hour (AID 1224879); further: nearly all actives have a fitted effect of over 40% in size; further: potency means the concentration at half of the fitted maximal effect
In short: as §5

[15] = qHTS RealTime-Glo MT Cell Viability Assay in HepG2 cells - 32 hour (AID 1224877); further: nearly all actives have a fitted effect of over 55% in size; further: potency means the concentration at half of the fitted maximal effect
In short: as §1

[16] = qHTS assay to identify small molecule agonists of H2AX (AID 1224845; active means well fitted activation curve with a large enough effect in the signal ratio in the repeat runs, not every such curve was filed as active; the % refers to the signal ratio; further: potency means the concentration at half of the fitted maximal effect)
In short: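 Phospho-H2AX Ser139 measured by HTRF (ex 320 nm; em 665 and 620 nm) after 24 hr antibody incubation. Compounds, 15 concentrations, 0.76% DMSO, were applied to CHO-K1 cells for 3hr at 37C before lysis.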

[17] = qHTS assay to identify small molecule agonists of the hypoxia (HIF-1) signaling pathway (AID 1224846; active means well fitted activation curve with a large enough effect in the signal ratio in the repeat runs, not every such curve was filed as active; the % refers to the signal ratio; further: on the % scale 0 is the no-effect control and ±100 the full control effect)
In short: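 ME-180 HRE-bla reporter cells; compounds in DMSO, 17 h at 37C; read-out beta-lactamase via CCF4-AM FRET.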

[18] = A CellTox Green Cytotoxicity Assay to monitor cytotoxicity in HepG2 cells - 16 hour (AID 1224876); further: nearly all actives have a fitted effect of over 45% in size; further: potency means the concentration at half of the fitted maximal effect
In short: as §5

[19] = qHTS assay to identify small molecule agonists of H2AX - cell viability counter screen (AID 1224847; calls by dose curve; further: nearly all actives have a fitted effect of over 30% in size; further: potency means the concentration at half of the fitted maximal effect)
In short: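 Quantitative HTS viability measurement: CHO-K1 wild-type cells in serum (10% FBS) medium, short 3 hr drug exposure at 37C with 0.76% DMSO, CellTiter-Glo luminescent detection.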

O=C(OCC(O)CO)c1ccccc1Nc1ccnc2cc(Cl)ccc12 (stereo not given)
active: Potency [2] 26.6 µM | Potency [5] 8.49 µM | Potency [9] 8.49 µM | Potency [11] 8.49 µM
inactive: Potency [1] | activity change, positive = activation [3] -40.1% [at 42.5 µM] | Potency [4] | Potency [6] | Potency [7] | Potency [8] | Potency [10] | Potency [12] | Potency [13] | Potency [14]

COC(=O)c1nc(Cl)c(Cl)nc1N
inactive: activity change, positive = activation [3] -72.9% [at 42.5 µM] | Potency [6]
active: Potency [1] 13.4 µM | Potency [2] 29.8 µM | Potency [5] 5.35 µM | Potency [7] 12 µM | Potency [9] 12 µM | Potency [11] 4.77 µM | Potency [15] 10.7 µM

O=C1c2ccccc2C(=O)C1(O)O
active: Potency [16] 50.8 µM
inactive: outcome [17] | activity change, positive = activation [3] -26.5% | Potency [4] | Potency [5] | Potency [6] | Potency [7] | Potency [8] | Potency [9] | Potency [10] | max response [11] -22.4% | Potency [12] | Potency [18] | Potency [15] | Potency [13]

CC1(C)[C@H](C(=O)O)N2C(=O)C[C@H]2S1(=O)=O
inactive: Potency [1] | outcome [17] | Potency [19] | Potency [2] | activity change, positive = activation [3] 5.98% [at 42.5 µM] | Potency [4] | Potency [5] | Potency [6] | Potency [7] | Potency [9] | Potency [10] | max response [11] 1.99% | Potency [12] | Potency [15] | Potency [13] | Potency [14]

C[C@@H](CN(C)C)CN1c2ccccc2Sc2ccccc21
inactive: outcome [17] | Potency [19] | activity change, positive = activation [3] -18.9% [at 42.5 µM] | Potency [6] | Potency [10] | Potency [12]
active: Potency [1] 19 µM | Potency [5] 21.3 µM | Potency [8] 16.9 µM | Potency [11] 23.9 µM | Potency [18] 23.9 µM | Potency [13] 26.8 µM | Potency [14] 26.8 µM

CCOC(=O)c1ccc(C#Cc2ccc3c(c2)C(C)(C)CCS3)nc1
active: Potency [14] 0.301 µM
inactive: Potency [1] | outcome [17] | Potency [4] | Potency [6] | Potency [7] | Potency [10] | Potency [12] | Potency [18] | Potency [15] | Potency [13]

O=C1c2ccccc2C(=O)N1CCc1noc(-c2ccc(CN3CCCCCC3)s2)n1
active: Potency [19] 92.3 µM | Potency [5] 35.7 µM | Potency [9] 22.5 µM | Potency [11] 20.1 µM | Potency [18] 20.1 µM | Potency [13] 31.8 µM | Potency [14] 35.7 µM
inactive: Potency [1] | outcome [17] | Potency [4] | Potency [7] | Potency [12] | Potency [15]

CC(=O)OCCN(CCOC(C)=O)c1ccc(N=Nc2ccc([N+](=O)[O-])cc2C#N)cc1
active: Potency [19] 50.5 µM | Potency [2] 61.1 µM
inactive: Potency [1] | outcome [17] | activity change, positive = activation [3] -46.9% | Potency [4] | Potency [6] | Potency [7] | Potency [8] | Potency [12] | Potency [18] | Potency [15] | Potency [13] | Potency [14]
